# Tests used:
# Conditions in all cases: concentration: 1 μM, replicates: in singlicate; n = 1
# [1] = tested on: BMX
# [2] = tested on: BRAF
# [3] = tested on: T1, BRK
# T1 construct: gene PTK6
# [4] = tested on: BRSK1
# [5] = tested on: BRSK2
# [6] = tested on: BTK
# [7] = tested on: BUB1
# [8] = tested on: CAMK1B
# [9] = tested on: CAMK1D
# [10] = tested on: CAMK1G
# 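Further: KINOMEscan kinase panel screen.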
SMILES,%Inh [1],%Inh [2],%Inh [3],%Inh [4],%Inh [5],%Inh [6],%Inh [7],%Inh [8],%Inh [9],%Inh [10]
O=C(Nc1cccc(-c2nn3ccccc3c2-c2ccnc(Nc3cccc(C(F)(F)F)c3)n2)c1)c1c(F)cccc1F [GSK292658],52%,43%,41%,0%,0%,50%,45%,33%,0%,0%
COC(=O)Nc1nc2cc(Oc3ccc(NC(=O)Nc4cc(C(F)(F)F)ccc4F)cn3)ccc2[nH]1.Cl.Cl [GW681170],5%,73%,0%,0%,0%,0%,3%,28%,12%,44%
COc1cc(Nc2ncc3c(C)nc(-c4cc5ccccc5[nH]4)n3n2)cc(OC)c1OC [GW869516],25%,0%,36%,0%,14%,0%,0%,0%,8%,0%
Cn1cc(-c2[nH]c3cc(NC(=O)[C@H](N)C4CCCCC4)cc4c3c2C=NNC4=O)cn1,13%,39%,14%,31%,61%,94.2%,100%,87%,90.4%,0%
CN1CCN(Cc2cccc(-c3ccc4c(Nc5ccc(Oc6ccccc6)cc5)ccnc4c3)c2)CC1 [GW578342],20%,0%,90.2%,0%,1%,90.8%,35%,10%,7%,0%
Cn1cc(-c2ccc3c(c2)CCN3C(=O)Cc2cccc(Cl)c2)c2c(N)ncnc21 [GSK2606590],4%,11%,56%,7%,0%,0%,0%,0%,32%,25%
O=C(Nc1cccc(-c2nn3ccccc3c2-c2ccnc(Nc3cccc(F)c3)n2)c1)c1c(F)ccc(F)c1Cl [GSK357952],63%,36%,69%,5%,0%,42%,29%,21%,12%,0%
C[C@@H](Oc1cc(-n2cnc3cc(-c4ccnc(NCCS(C)(=O)=O)c4)ccc32)sc1C(N)=O)c1ccccc1Cl [GSK907232],23%,0%,20%,55%,78%,0%,31%,31%,15%,13%
Cl.c1ccc(-c2ccc3c(Nc4ccc5[nH]ccc5c4)ccnc3c2)nc1 [GW440138],5%,0%,28%,0%,0%,0%,64%,11%,0%,0%
COC(=O)Nc1nc2ccc(Oc3ccc(NC(=O)Nc4cc(C(F)(F)F)ccc4F)cc3)cc2n1C.Cl [GW692089],5%,57%,0%,0%,26%,59%,42%,0%,1%,0%
COc1ccc(Nc2nccc(N3CCC(NC(=O)Nc4cccc(OC)c4)C3)n2)cc1 (centres unmarked) [GSK1379742],0%,2%,10%,4%,0%,0%,29%,17%,0%,0%
FC(F)(F)c1ccc(/C=C/c2cncnc2Nc2ccc3[nH]c(Cc4ccccc4)nc3c2)cc1 [GW709199],0%,0%,11%,3%,8%,19%,0%,0%,5%,0%
COc1ccc(-c2coc3ccc(-c4nnc(SCc5ccc(OC)c(C(F)(F)F)c5)o4)cc23)cc1,29%,0%,0%,0%,13%,0%,0%,8%,14%,3%
Cc1ccc(F)c(C(=O)Nc2cccc(-c3nn4ccccc4c3-c3ccnc(Nc4cccc(F)c4)n3)c2)c1F [GSK361061],48%,68%,74%,12%,0%,0%,42%,0%,18%,12%
Cn1cc(-c2ccc3c(c2)CCN3C(=O)Cc2cccc(F)c2)c2c(N)ncnc21 [GSK2603358],0%,4%,26%,14%,67%,0%,52%,34%,74%,11%
c1ccc(-c2cnc3nccnn23)cc1 [AH20685],0%,33%,22%,0%,0%,6%,0%,0%,0%,0%

SMILES,%Inh [1],%Inh [2],%Inh [3],%Inh [4],%Inh [5],%Inh [6],%Inh [7],%Inh [8],%Inh [9],%Inh [10]
COc1cccc(-c2ccc3c(NC(=O)C4CC4)n[nH]c3n2)c1 [SB-710903],0%,0%,3%,8%,3%,29%,82%,11%,0%,0%
CN(c1ccc(NC(=O)Nc2cc(C(F)(F)F)ccc2F)cc1)c1ccnc(Nc2ccc(S(N)(=O)=O)cc2)n1 [GW809893],71%,66%,76%,15%,8%,25%,0%,0%,38%,0%
O=C(NC1CCN(c2ccnc(Nc3ccc(F)cc3)n2)C1)c1cc2ccccc2s1 (centres unmarked) [GSK1379716],22%,0%,25%,18%,9%,0%,64%,9%,17%,0%
CC(C)c1nc(-c2cccc(NS(=O)(=O)c3c(F)cccc3F)c2F)c(-c2ccnc(Nc3ccc(N4CCOCC4)nc3)n2)s1 [GSK2008607],99.2%,99.9%,88%,49%,75%,95.3%,98%,67%,94.3%,42%
O=C(Nc1cccc(Oc2ccc3nc(NC(=O)C4CC4)cn3n2)c1)c1ccccc1C(F)(F)F,0%,65%,0%,6%,0%,16%,0%,0%,3%,0%
Fc1ccc(-c2ncn(C3CCNCC3)c2-c2ccnc(Oc3ccc(-c4ccccc4)cc3)n2)cc1 [SB-245391],0%,23%,7%,14%,16%,57%,20%,4%,30%,4%
O=c1[nH]cc(-c2ccc(N3CCOCC3)cc2)c2sc(-c3cn[nH]c3)cc12 [GSK2276055],11%,35%,0%,0%,0%,0%,0%,5%,29%,12%
O=C(Nc1n[nH]c2nc(-c3ccc(O)cc3)ccc12)C1CC1 [SB-710363],22%,0%,0%,26%,11%,0%,0%,0%,0%,4%
Nc1n[nH]c2cnc(-c3ccccc3)cc12 [SB-642124],5%,7%,19%,13%,7%,0%,44%,8%,0%,10%
COc1cc(Nc2nccc(N3CCC(NC(=O)Nc4cccc(C(C)=O)c4)C3)n2)cc(OC)c1OC (centres unmarked) [GSK1379753],1%,0%,8%,5%,0%,0%,31%,0%,20%,0%
Cl.Cl.NCC(C(=O)Nc1cc(Br)c(-c2ccnc3[nH]ccc23)s1)c1ccccc1 (centres unmarked) [GSK1269851],12%,1%,7%,6%,0%,0%,59%,24%,0%,0%
COc1cc(Nc2nccc(N3CCC(NC(=O)c4cc5ccccc5s4)C3)n2)cc(OC)c1OC (centres unmarked) [GSK1379760],1%,4%,11%,0%,4%,67%,26%,49%,14%,18%
Cl.Cl.NCC(NCc1ccc(-c2ccnc3[nH]ccc23)s1)c1ccccc1 (centres unmarked) [GSK1321565],8%,0%,0%,0%,0%,0%,64%,59%,17%,11%
CC(=O)N1CCN(c2ccc(Nc3nccc(-c4sc(C(C)C)nc4-c4cccc(NS(=O)(=O)c5cccc(Cl)c5)c4)n3)cn2)CC1 [GSK1660437],56%,99.3%,91.8%,0%,2%,36%,91%,0%,12%,0%
CNC(=O)c1ccccc1Nc1nc(Nc2ccc(N3CCOCC3)cc2)ncc1Cl.Cl [GSK1576028],91.4%,72%,94.6%,78%,92.4%,96.9%,96.7%,39%,54%,30%
Clc1ccc(-c2nn3ncccc3c2-c2ccnc(Nc3ccc4c(c3)OCCO4)n2)cc1 [GW829116],0%,52%,0%,0%,0%,0%,93.1%,0%,0%,0%

# — article PMC5540273 (PLoS ONE, 2017)
